Only some compounds are listed: those with a hit (about 21% of all), similar ones and a draw of the others.
NS1 function inh – blocks influenza NS1 protein function; Potency, µM (series often up to 46.1 µM), inactives show top-dose activity, positive = more growth; 270,000 tested, 0.4% active; AID 2326; calls by dose curve; note: potency is the fitted concentration of half-maximal effect; actives are rising curves; nearly all actives have a fitted effect of over 50% in size
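OD600 was taken as the measure of yeast growth restored by compound in an NS1-expressing S. cerevisiae strain. Cells had been washed out of glucose medium and diluted 1:100 into galactose -URA medium, pH 6.0.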
CHX counter – affects cycloheximide protein synthesis inhibition readout, counter-screen; cell reporter, cycloheximide protein synthesis inhibition counterscreen; max response, %; 300,000 tested, 12% active; in the data active = max response mostly above about 13%, no sharp cut-off; inactive = mostly below about 14%; note: read at 38.3 µM for the half of the compounds with a filed dose; 0% is about no effect
Pf growth 48h – P. falciparum growth inhibition at 48 hours (one generation) | P. falciparum luciferase growth in erythrocytes, 48 h | Potency, µM (titrated, usually from 28.7 µM), inactives show at the highest dose activity change, negative = inhibition, actives largely listed as inhibitors | 310,000 tested, 5.9% active | AID 504832; note: potency is the fitted concentration of half-maximal effect; % is set by controls: 0 for no effect and ±100 for the full control effect
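Read-out is firefly luciferase luminescence from an integrated reporter in P. falciparum, so falling signal marks reduced parasite growth. Infected erythrocytes were at 2% hematocrit and 0.1% parasitemia (final) in Albumax-supplemented RPMI 1640.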
SARS PLP yeast – inhibitors of SARS-CoV papain-like protease in yeast. S. cerevisiae expressing SARS-CoV PLpro, growth rescue. Potency, µM (highest dose often 32.9 µM), for the others: at the highest dose activity, positive = growth rescue, usual class: activators. 330,000 tested, 0.19% active. AID 485353; calls by dose curve; note: potency is the fitted concentration of half-maximal effect; 0% is about no effect; nearly all actives have a fitted effect of over 55% in size
Pf growth 96h – P. falciparum growth inhibition at 96 hours. P. falciparum luciferase reporter growth, 96 h. Potency, µM (series often up to 28.7 µM), inactives show at the highest dose activity change, negative = inhibition, hits mostly inhibitors. 320,000 tested, 6.9% active. AID 504834; note: potency is the fitted concentration of half-maximal effect; % is set by controls: 0 for no effect and ±100 for the full control effect
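Two-generation exposure (96 h) targets delayed-death phenotype. Reporter parasites carrying integrated firefly luciferase, in red cells at 2% hematocrit and 0.05% parasitemia final, kept at 37 C, 5% CO2; luminescence loss indicates inhibition.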
Shiga toxin inh – inhibitors of Shiga toxin in Vero cells | inhibition, % at 38.7 µM | Vero cells, Shiga toxin protein synthesis inhibition reporter | 290,000 tested, 9.2% active; in the data active = inhibition mostly above about 28%, no sharp cut-off; inactive = mostly below about 43%; note: 0% is about no effect
Active calls of the source: *; ? = inconclusive; / = not tested or not shown; [ ] = another dose, or the depositor's remark. Unless noted, calls come from the whole dose curve; as a rule, active = well fitted inhibition curve with a large enough effect; inconclusive = small, poorly fitted or top-dose-only effect, or another doubt; inactive = no such curve, though single readings can be large or run the other way.

SMILES	NS1 function inh	CHX counter	Pf growth 48h	SARS PLP yeast	Pf growth 96h	Shiga toxin inh
COc1ccc(-c2cc(C(F)(F)F)n3nc(C(=O)N4CCN(C(=O)c5ccco5)CC4)cc3n2)cc1	17%	-2	?	8%	15%	-9
COc1ccc(N2CCN(Cc3cc(=O)oc4cc5c(cc34)CCCC5)CC2)cc1	?	-5	-29%	?	-20%	19
N#C/C(C(=O)NCc1ccco1)=C1/SC(Cc2ccc(Cl)cc2)C(=O)N1c1ccccc1 (stereo not given)	26%	18*	-21%	5%	-31%	-26
CCc1cccc(C)c1NC(=O)C1CCN(C(=O)c2ccc([N+](=O)[O-])cc2)CC1	1%	-3	-1%	0%	0%	-10
COc1cccc(C(=O)Nc2ccccc2N2CCCC2)c1	?	1	-20%	-3%	136%	13
O=C(NCc1ccccc1Cl)C(=O)c1c[nH]c2ccccc12	-4%	29*	-7%	0%	83%	71*
O=C(NCCS(=O)(=O)N1CCN(c2ccc(F)cc2)CC1)c1ccco1	/	/	-27%	-4%	2%	/
COc1ccc(-n2c(Cc3cccn3C)nnc2SCC(=O)Nc2cccc(OC)c2)cc1	-3%	-1	?	-20%	17%	-12
CC1CCN(C(C(=O)NC2CCCCC2)c2cc3c(cc2[N+](=O)[O-])OCO3)CC1 (stereo not given)	-16%	-2	9.3µM*	-42%	51%	31
Cc1nn(Cc2ccc(F)cc2)c(Cl)c1/C=N/NC(=O)c1ccccc1	-4%	18*	?	0%	?	39
CN(C)c1cccc(C(=O)OC(C(=O)Nc2ccc(Cl)cc2C(F)(F)F)c2ccccc2)c1 (stereo not given)	?	0	?	-29%	12µM*	-9
CCc1ccccc1N(C(=O)c1snc(C(N)=O)c1N)C(C(=O)NCC1CCCO1)c1ccc(C)o1 (stereo not given)	-10%	-2	?	12%	9.3µM*	-4
CCC1(C)NC(=O)N(/N=C/c2ccc(C)s2)C1=O (stereo not given)	0%	46*	51%	2%	94%	47*
FC(F)(F)c1cccc(OCC2CNC(=S)O2)c1 (stereo not given)	-3%	-4	8%	7%	8%	-6
COc1ccc2cc(CCNC(=O)c3ccc(S(=O)(=O)N4CCCC4)cc3)c(=O)[nH]c2c1	9%	-5	13µM*	-4%	5.9µM*	-15
O=C1N=C(N2CCN(c3ccccc3)CC2)S/C1=C\c1ccco1	10%	22	-28%	-5%	0%	35
CCCCN1C=C(C(=O)OC)C(c2ccccc2C(F)(F)F)C(C(=O)OC)=C1	-1%	-2	/	9%	0.52µM*	-23
CC(C)(C)C(=O)Nc1c(Cl)cccc1OC(F)(F)F	2%	1	?	-1%	0%	10
COc1ccc(C(=O)Nc2scc(-c3ccc(Cl)cc3Cl)c2C(N)=O)cc1	8%	44*	31%	8%	29%	153*
O=C1Nc2cc3c(cc2C1=O)sc1ccccc13	-3%	-3	9%	-3%	12%	7
C=CCOC(/C=C/c1ccccc1)CC (stereo not given)	/	10	/	/	/	14
CCCCOC(=O)C(C)Sc1n[nH]c(=O)[nH]c1=O (stereo not given)	/	-10	-17%	-4%	?	-28
CCc1cccc(CC)c1NC(=O)CN1CC(C)SC1=NC1CCCCC1 (stereo not given)	18%	-2	?	-6%	?	-4
CN(C)c1ccc(C(C(=O)NC2CCCCC2)N(Cc2ccco2)C(=O)c2snc(C(N)=O)c2N)cc1 (stereo not given)	-6%	5	?	-16%	-12%	-4
COc1ccc(C(C)=O)cc1COC(=O)CCNS(=O)(=O)c1ccc(C(C)=O)cc1	-9%	-2	-1%	?	-29%	-1
SMILES	NS1 function inh	CHX counter	Pf growth 48h	SARS PLP yeast	Pf growth 96h	Shiga toxin inh
CCOC(=O)COn1c(=O)c(-c2ccc(F)cc2)[n+]([O-])c2ccccc21	-3%	-4	27%	2%	12%	-1
CN(c1nc2c(c(=O)n(C)c(=O)n2C)n1CC(=O)c1ccccc1)C1CCCCC1	-42%	12	?	4%	10µM*	44
CC(=O)C1=C(C)NC(SCC(=O)c2ccc(C)cc2)=C(C#N)C1c1ccco1 (stereo not given)	-51%	12	9.3µM*	-17%	6.6µM*	16
O=c1[nH]c2cc3c(cc2cc1C(c1nnnn1Cc1ccccc1)N1CCCc2ccccc21)OCO3 (stereo not given)	6%	16*	1%	-10%	28%	44*
CCCc1ccc(-c2cc(C(=O)N/N=C/c3ccc([N+](=O)[O-])o3)c3ccccc3n2)cc1	0%	23*	/	6%[6.58 µM]	1.7µM*	59
COc1ccc(C(=O)NCC(O)COc2ccc(C(C)(C)C)cc2)cc1[N+](=O)[O-] (stereo not given)	11%	9	-4%	20%	6.6µM*	-9
Cc1cc(NC(=O)CCSc2ccccc2)ccc1Br	-7%	87*	66%	-50%	0%	21
Cc1cc(OCCCCCNCCO)cc(C)c1Cl	-14%	1	/	-7%	13µM*	-9
O=C(CCCc1c[nH]c2ccccc12)Nc1ccc2ccccc2c1	5%	38*	-9%	-9%	-20%	68*
COC(=O)C(F)(F)Sc1c(C)[nH]c2ccccc12	-88%	-1	-5%	-41%	?	-7
O=C1CN(S(=O)(=O)c2ccccc2)CCN1	/	/	/	-4%	/	/
CN(C)c1ccc(NC(=O)CSc2nnc(-c3cnccn3)n2C)cc1	10%	13*	-19%	4%	?	37
CC(C)(C)c1ccc(C(=O)N2CCCCCC2=O)cc1	0%	-7	5.2µM*	9%	6%	-11
Cc1nc2ccccc2c2nc(NC(=O)Cc3ccccc3)nn12	-5%[9.22 µM]	10	79%	-6%	/	42*
CC(=O)Nc1ccc(C(=O)NCC(=O)OCc2ccccc2F)cc1	4%	-1	0%	1%	?	-5
Clc1ccc(SCCCCn2ccnc2)cc1	-49%	2	?	-3%	?	14
C=CCOC(=O)C1CC=CCC1C(=O)Oc1ccc(F)cc1F (stereo not given)	-9%	-4	12%	-2%	15%	-11
CCCCN(C(=O)CCCc1nc2ccccc2c(=O)[nH]1)c1c(N)n(CC(C)C)c(=O)[nH]c1=O	/	/	-13%	-3%	-24%	/
O=c1[nH]nc(SCc2cc(Cl)ccc2Cl)c(=O)[nH]1	-4%	-2	10%	-1%	20%	-4
O=S(=O)(c1ccc2c(c1)OCCO2)N1CCN(S(=O)(=O)c2cccc[n+]2[O-])CC1	/	5	/	/	/	7
Cc1cc(S(=O)(=O)N2CCC3(CC2)OCCN3S(=O)(=O)c2cccs2)ccc1F	/	/	-26%	3%	?	/
